Assay results from PubChem BioAssay (EPA / NIEHS).
Activity calls are given as the source filed them. Rule for the calls: active = hit-call score of the fitted dose curve at least 0.9, where 1 is the maximum; inactive = score below 0.9.

Columns and labels:
Settings in all cases: mRNA level, 48 h; actives raise or lower the signal
[1] = read-out: CFLAR gene, CFLAR (gene 8837); experiment: LTEA_HepaRG_CFLAR: Life Technologies and Expression Analysis (LTEA) Assay for CFLAR gene using HepaRG (AID 2283455)
Summary of the method: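 Transcript level by qRT-PCR (normalized to ACTB, GAPDH and POLR2A) after 48 h chemical exposure of HepaRG cells, top concentration 100 uM with half-log steps, 0.5% DMSO vehicle, duplicates; fitted bidirectionally against DMSO baseline.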

[2] = read-out: Forkhead box O1 (FOXO1), FOXO1 (gene 2308); experiment: LTEA_HepaRG_FOXO1: Life Technologies and Expression Analysis (LTEA) Assay for Forkhead box O1 (FOXO1) using HepaRG (AID 2283456)
Summary of the method: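 FOXO1 transcript quantified by qRT-PCR after 48 h chemical exposure (top 100 uM, half-log steps, 0.5% DMSO) of HepaRG cells, housekeeping-normalized (ACTB/GAPDH/POLR2A). Changes fitted in both directions relative to vehicle.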

[3] = read-out: growth arrest and DNA damage 45 (GADD45A), GADD45A (gene 1647); experiment: LTEA_HepaRG_GADD45A: Life Technologies and Expression Analysis (LTEA) Assay for growth arrest and DNA damage 45 (GADD45A) using HepaRG (AID 2283458)
Summary of the method: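 Eight-point concentration-response in HepaRG cells: 48 h chemical exposure, 0.5% DMSO vehicle, top dose 100 uM. Normalized qRT-PCR mRNA readout with bidirectional fitting relative to DMSO.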

[4] = read-out: Forkhead box O3 (FOXO3), FOXO3 (gene 2309); experiment: LTEA_HepaRG_FOXO3: Life Technologies and Expression Analysis (LTEA) Assay for Forkhead box O3 (FOXO3) using HepaRG (AID 2283459)
Summary of the method: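 FOXO3 transcript measured by qRT-PCR (normalized to ACTB, GAPDH, POLR2A) after 48 h exposure of HepaRG cells in serum-free induction medium. Duplicates, eight half-log concentrations up to 100 uM, 0.5% DMSO; gain or loss fitted against DMSO.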

[5] = read-out: ABC Transporter (ABCB1), ABCB1 (gene 5243); experiment: LTEA_HepaRG_ABCB1: Life Technologies and Expression Analysis (LTEA) Assay for ABC Transporter (ABCB1) using HepaRG (AID 2283460)
Summary of the method: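 ABCB1 transcript level measured by TaqMan qRT-PCR against three housekeeping genes after 48 h chemical exposure of differentiated HepaRG cells. Top concentration 100 uM, half-log steps, eight points, 0.5% DMSO vehicle; bidirectional fit relative to DMSO.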

[6] = read-out: growth arrest and DNA damage 45 (GADD45B), GADD45B (gene 4616); experiment: LTEA_HepaRG_GADD45B: Life Technologies and Expression Analysis (LTEA) Assay for growth arrest and DNA damage 45 (GADD45B) using HepaRG (AID 2283461)
Summary of the method: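 HepaRG, ~100,000 cells/well, 48 h plating; serum-free induction medium; cpd 100 uM top, half-log x8, 0.5% DMSO, duplicate, 48 h; lysis in RLT, RNA isolation, qRT-PCR; norm ACTB/GAPDH/POLR2A; bidirectional fit vs DMSO.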

[7] = read-out: ABC Transporter (ABCC3), ABCC3 (gene 8714); experiment: LTEA_HepaRG_ABCC3: Life Technologies and Expression Analysis (LTEA) Assay for ABC Transporter (ABCC3) using HepaRG (AID 2283462)
Summary of the method: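 Human HepaRG, 48 h dosing, 8-pt half-log series from 100 uM, 0.5% DMSO vehicle, duplicates. ABCC3 mRNA by TaqMan qRT-PCR, housekeeping-normalized; bidirectional curve fit vs DMSO.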

[8] = read-out: ABC Transporter (ABCB11), ABCB11 (gene 8647); experiment: LTEA_HepaRG_ABCB11: Life Technologies and Expression Analysis (LTEA) Assay for ABC Transporter (ABCB11) using HepaRG (AID 2283463)
Summary of the method: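 ABCB11 transcript levels quantified by TaqMan qRT-PCR against three housekeeping genes after 48 h chemical exposure of HepaRG cultures. Concentrations up to 100 uM in half-log steps, 0.5% DMSO vehicle; both induction and suppression scored.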

[9] = read-out: ABC Transporter (ABCC2), ABCC2 (gene 1244); experiment: LTEA_HepaRG_ABCC2: Life Technologies and Expression Analysis (LTEA) Assay for ABC Transporter (ABCC2) using HepaRG (AID 2283464)
Summary of the method: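 HepaRG, 48 h post-plating; serum-free induction medium; cpd 8-pt, 100 uM top, half-log, 0.5% DMSO, duplicate, 48 h. Readout: ABCC2 mRNA by qRT-PCR, norm. ACTB/GAPDH/POLR2A. Bidirectional fit vs DMSO baseline.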

[10] = read-out: Broad substrate specificity ATP-binding cassette transporter ABCG2 (Homo sapiens) (UniProt Q9UNQ0); experiment: LTEA_HepaRG_ABCG2: Life Technologies and Expression Analysis (LTEA) Assay for ABC Transporter (ABCG2) using HepaRG (AID 2283465)
Summary of the method: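 ABCG2 transcript was quantified by TaqMan qRT-PCR against three housekeeping genes in HepaRG cells. Cells were treated in duplicate for 48 h across an 8-point half-log series up to 100 uM, with 0.5% DMSO vehicle. Gain or loss versus DMSO was fit.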

[11] = read-out: ATP-citrate lyase (ACLY), ACLY (gene 47); experiment: LTEA_HepaRG_ACLY: Life Technologies and Expression Analysis (LTEA) Assay for ATP-citrate lyase (ACLY) using HepaRG (AID 2283466)
Summary of the method: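 ACLY mRNA quantified by qRT-PCR on Fluidigm arrays against three housekeeping genes, after 48 h chemical treatment of HepaRG cells (top concentration 100 uM, half-log steps, 0.5% DMSO vehicle). Up- or down-regulation fitted relative to DMSO.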

[12] = read-out: Peroxisomal acyl-coenzyme A oxidase 1 (ACOX1) gene, ACOX1 (gene 51); experiment: LTEA_HepaRG_ACOX1: Life Technologies and Expression Analysis (LTEA) Assay for Peroxisomal acyl-coenzyme A oxidase 1 (ACOX1) gene using HepaRG (AID 2283467)
Summary of the method: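 ACOX1 transcript levels were quantified by TaqMan qRT-PCR against three housekeeping genes after 48 h chemical exposure of differentiated human HepaRG cells. Exposure used eight half-log steps topping at 100 uM, 0.5% DMSO vehicle, in duplicate. Bidirectional curve fits were made relative to DMSO.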

[13] = read-out: Alkaline Phosphatase, Placental (ALPP) gene, ALPP (gene 250); experiment: LTEA_HepaRG_ALPP: Life Technologies and Expression Analysis (LTEA) Assay for Alkaline Phosphatase, Placental (ALPP) gene using HepaRG (AID 2283468)
Summary of the method: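 HepaRG, 48 h plating then 48 h dosing, serum-free induction medium, 0.5% DMSO. 8 conc, half-log, max 100 uM, duplicates. Endpoint: ALPP transcript by qRT-PCR, housekeeping-normalized; gain or loss fitted vs DMSO.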

[14] = read-out: Bcl-2 (BAD) gene, BAD (gene 572); experiment: LTEA_HepaRG_BAD: Life Technologies and Expression Analysis (LTEA) Assay for Bcl-2 (BAD) gene using HepaRG (AID 2283469)
Summary of the method: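 Read-out: qRT-PCR of BAD mRNA, normalized to three housekeeping genes. Human HepaRG cultures got 48 h chemical exposure in 0.5% DMSO, duplicate eight-point half-log series topping at 100 uM. Gain or loss of signal fitted versus DMSO vehicle.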

[15] = read-out: Bcl-2 (BAX) gene, BAX (gene 581); experiment: LTEA_HepaRG_BAX: Life Technologies and Expression Analysis (LTEA) Assay for Bcl-2 (BAX) gene using HepaRG (AID 2283470)
Summary of the method: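 Human HepaRG cells treated in duplicate for 48 h across eight concentrations (max 100 uM, 0.5% DMSO); BAX expression measured by qRT-PCR.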

[16] = read-out: adenosine kinase (ADK) gene, ADK (gene 132); experiment: LTEA_HepaRG_ADK: Life Technologies and Expression Analysis (LTEA) Assay for adenosine kinase (ADK) gene using HepaRG (AID 2283471)
Summary of the method: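 HepaRG (human liver), 48 h chemical exposure, 8-pt half-log series, top 100 uM, 0.5% DMSO vehicle. Readout: ADK mRNA by qRT-PCR vs housekeeping genes; bidirectional curve fit relative to DMSO baseline.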

[17] = read-out: Alpha-fetoprotein (AFP) gene, AFP (gene 174); experiment: LTEA_HepaRG_AFP: Life Technologies and Expression Analysis (LTEA) Assay for Alpha-fetoprotein (AFP) gene using HepaRG (AID 2283472)
Summary of the method: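 Measures AFP mRNA change in HepaRG after 48 h chemical exposure (8 half-log concentrations, highest 100 uM, 0.5% DMSO). Fold change relative to DMSO, fitted in both directions.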

BCL2L11 (gene 10018) = experiment: LTEA_HepaRG_BCL2L11: Life Technologies and Expression Analysis (LTEA) Assay for Bcl-2 (BCL2L11) gene using HepaRG (AID 2283473)
Summary of the method: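 Read-out is BCL2L11 transcript level by qRT-PCR, normalized to three housekeeping genes and fitted bidirectionally against 0.5% DMSO vehicle. HepaRG cells received chemicals for 48 h in serum-free induction medium, 100 uM down in half-log dilutions.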

Measured: outcome

Chain of Broad substrate specificity ATP-binding cassette transporter ABCG2 (Homo sapiens) (Q9UNQ0 whole entry, looked up): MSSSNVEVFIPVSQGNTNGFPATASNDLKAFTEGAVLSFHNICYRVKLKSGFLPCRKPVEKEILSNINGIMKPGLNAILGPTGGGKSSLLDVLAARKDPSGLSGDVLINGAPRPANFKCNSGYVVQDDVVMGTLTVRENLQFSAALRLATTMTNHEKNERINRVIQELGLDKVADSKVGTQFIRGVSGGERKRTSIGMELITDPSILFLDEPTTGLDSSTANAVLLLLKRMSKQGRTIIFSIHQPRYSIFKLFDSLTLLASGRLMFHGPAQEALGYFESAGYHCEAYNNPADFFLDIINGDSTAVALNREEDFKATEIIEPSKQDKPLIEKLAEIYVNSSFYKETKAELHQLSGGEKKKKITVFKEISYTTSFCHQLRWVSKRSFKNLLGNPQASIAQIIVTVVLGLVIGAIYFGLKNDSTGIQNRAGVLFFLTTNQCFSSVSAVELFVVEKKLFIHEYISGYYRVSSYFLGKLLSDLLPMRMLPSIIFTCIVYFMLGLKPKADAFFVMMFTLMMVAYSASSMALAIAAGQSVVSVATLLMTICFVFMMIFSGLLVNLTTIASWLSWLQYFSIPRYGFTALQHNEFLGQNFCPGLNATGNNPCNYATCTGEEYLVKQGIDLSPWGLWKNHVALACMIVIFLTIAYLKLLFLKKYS

c1cc[n+]2c(c1)-c1cccc[n+]1CC2
inactive: [1] | [2] | [3] | [4] | [5] | [6] | [7] | [8] | [9] | [10] | [11] | [12] | [13] | [14] | [15] | [16] | [17] | BCL2L11 (gene 10018)
